Compound activity: PubChem BioAssay, National Center for Advancing Translational Sciences (NCATS)
This is a sample that favours compounds with a hit; in the whole collection about 2.6% have one here.
Nrf2 activator: activates Nrf2 signaling; AREc32 ARE-luciferase reporter (MCF7-derived line), luminescence, 24 h; Potency, µM (highest dose often 46.1 µM), without a hit: at the highest dose activation, actives largely listed as activators; actives 0.31% (n = 410,000); further: potency means the concentration at half of the fitted maximal effect; % of control where 0% means no effect; nearly all actives have a fitted effect of over 65% in size
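Cells of the AREc32 ARE-luciferase line are plated in OPTI-MEM containing 5% FBS and left overnight at 37 deg C. Compounds are pinned in, incubation continues 24 hr, and firefly luciferase signal is then measured.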
TCR activator: activators of T cell receptors; primary human leukocytes, anti-CD3, IL-2 HTRF, 48 h; Potency, µM (doses to about 9.22 µM), inactives show top-dose activation of IL-2 secretion, hits mostly activators; 330,000 tested, under 10 active; AID 504894; further: % of control where 0% means no effect
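1) Mix primary human leukocytes, a-CD3 beads and compound. 2) Incubate 48 hr. 3) Add HTRF IL-2 reagents (a-IL-2-K, a-IL-2-d2).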
CCT chaperon mod: cytosolic chaperonin activity modulation | activity change, % (concentration not given with the values), hits read low | AID 651819 | purified chaperonin ATPase assay, HTRF ADP detection, 30 min | actives 0.3% (n = 360,000); in the data active means activity change below about -30%; further: on the % scale 0 is the no-effect control and ±100 the full control effect
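Enzyme 40 or 20 nM (batch-dependent) in Tris pH 7.4/KCl/MgCl2/DTT; cpd 76 uM single point; ATP 10 uM; 30 min 37 °C; Transcreener ADP HTRF detection, 30 min RT; ratio 665/615.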
AT treatment: potential ataxia-telangiectasia treatment; F2112 A-T fibroblasts, KAP-1 phosphorylation AlphaLISA; neocarzinostatin DNA damage 30 min before lysis; Potency, µM (titrated, usually from 57.5 µM), inactives show at the top dose activation, hits mostly activators; actives 0.19% (n = 320,000); AID 485349; further: potency means the concentration at half of the fitted maximal effect; % of control where 0% means no effect; nearly all actives have a fitted effect of over 45% in size
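hTERT-immortalized A-T patient fibroblasts (F2112), 500 cells/well in OPTI-MEM, 1% FBS, got compounds for 60 min, then NCS for 30 min at 37C. Lysates were then assayed for phospho-KAP-1 by AlphaLISA (anti-pKAP1 donor, anti-KAP1 acceptor beads), 6 hr at 25C.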
Nrf2 block: blocks Nrf2 signaling; A549 ARE-Fluc reporter, luciferase luminescence, 18-24 h; actives 2.1% (n = 360,000); Potency, µM (titrated, usually from 46 µM), without a hit: at the highest dose activity change, negative = inhibition, usual class: inhibitors; further: potency means the concentration at half of the fitted maximal effect; on the % scale 0 is the no-effect control and ±100 the full control effect; nearly all actives have a fitted effect of over 60% in size
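Two sequential reads on A549 ARE_Fluc cells exposed to compound for 18-24 h: a CellTiter-Fluor fluorescence read for viability, then a luciferase luminescence read for Nrf2/ARE activity.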
A549 tox-1: kills or reduces viability of A549 cells in Nrf2 counter-screen | A549 ARE-Fluc cells, CellTiter-Fluor viability, 18-24 h | Potency, µM (highest dose often 46 µM), inactives show top-dose activity change, negative = cytotoxicity, actives largely listed as inhibitors | actives 0.16% (n = 390,000); further: potency means the concentration at half of the fitted maximal effect; on the % scale 0 is the no-effect control and ±100 the full control effect
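A549 ARE_Fluc cells in 5% FBS OPTI-MEM were exposed to compounds in concentration-response for 18-24 h at 37 deg C. Viability was read by CellTiter-Fluor fluorescence (Ex 405/Em 525) after 30 min, before the luciferase read.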
FLuc counter 3: blocks purified firefly luciferase in Nrf2 counterscreen; shares compounds with Nrf2 block; purified firefly luciferase, luminescence inhibition; Potency, µM (series often up to 57.5 µM), inactives show at the top dose activity change, negative = inhibition, usual class: inhibitors; actives 4% (n = 1,400); AID 720522; further: potency means the concentration at half of the fitted maximal effect; on the % scale 0 is the no-effect control and ±100 the full control effect; nearly all actives have a fitted effect of over 65% in size
Target sequence (P08659 whole entry, looked up): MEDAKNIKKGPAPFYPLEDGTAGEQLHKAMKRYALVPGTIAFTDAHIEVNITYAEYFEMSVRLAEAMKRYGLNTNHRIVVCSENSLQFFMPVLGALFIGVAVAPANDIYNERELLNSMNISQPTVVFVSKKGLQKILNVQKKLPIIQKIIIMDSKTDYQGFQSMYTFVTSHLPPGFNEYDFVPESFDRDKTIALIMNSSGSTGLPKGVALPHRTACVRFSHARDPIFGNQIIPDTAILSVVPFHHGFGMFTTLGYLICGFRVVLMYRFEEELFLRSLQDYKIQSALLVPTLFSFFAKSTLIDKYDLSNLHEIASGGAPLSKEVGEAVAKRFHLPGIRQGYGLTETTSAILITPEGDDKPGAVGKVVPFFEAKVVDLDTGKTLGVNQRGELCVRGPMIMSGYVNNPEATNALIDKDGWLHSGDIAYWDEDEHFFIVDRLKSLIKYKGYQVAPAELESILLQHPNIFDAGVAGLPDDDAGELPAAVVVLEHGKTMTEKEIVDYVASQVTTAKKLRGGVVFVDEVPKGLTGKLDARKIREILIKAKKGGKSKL
A549 tox-2: toxic to A549 ARE-Fluc cells in Nrf2 counterscreen; Potency, µM (doses to about 46.1 µM), for the others: top-dose activity change, negative = cytotoxicity, hits mostly inhibitors; shares compounds with Nrf2 block; actives 2% (n = 1,400); A549 ARE-Fluc cells, cytotoxicity counterscreen;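 further: potency means the concentration at half of the fitted maximal effect; cells exposed to compounds for 18 to 24 hours; on the % scale 0 is the no-effect control and ±100 the full control effect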
Nrf2 ARE inh: confirmation of Nrf2 inhibitors in A549 ARE reporter cells; shares compounds with Nrf2 block; actives 74% (n = 1,400); AID 720524; Potency, µM (titrated, usually from 46.1 µM), inactives show at the highest dose activity change, negative = inhibition, actives largely listed as inhibitors; A549 ARE-firefly luciferase reporter, luminescence; further: potency means the concentration at half of the fitted maximal effect; on the % scale 0 is the no-effect control and ±100 the full control effect; nearly all actives have a fitted effect of over 65% in size
An asterisk follows results filed as active; u = inconclusive; x = not tested or not shown; ! = not active in a repeat; [ ] = dose if it differs, or a comment. Unless noted, the call rests on the fitted dose curve; in most records, active means well fitted curve in the direction sought with a large enough effect; inconclusive means small, poorly fitted or top-dose-only effect, or another doubt; inactive means no such curve, though single readings can be large; an effect the other way counts as inactive or inconclusive.

SMILES	Nrf2 activator	TCR activator	CCT chaperon mod	AT treatment	Nrf2 block	A549 tox-1	FLuc counter 3	A549 tox-2	Nrf2 ARE inh
Cc1ccc(C)c(Cn2c(C3CC(=O)N(c4ccccc4C)C3)nc3ccccc32)c1 (stereo not given)	4%	x	x	x	u	1%	x	x	x
C=CCn1c(NCCc2ccccc2)nc2c1c(=O)n(C)c(=O)n2C	0%	-1%	0	-1%	9.2µM*	-9%	2%	4%	x
Cc1nc2nncn2c(NCc2ccc(Cl)cc2)c1C	3%	x	x	x	3.3µM*	-5%	-1%	-2%	6.5µM*
Cc1ccccc1C(=O)N1CCN(c2ccc(NC(=S)NC(=O)c3ccco3)cc2)CC1	2%	-2%	1	-14%	u	10%	x	x	x
O=C(c1cnc(N2CCN(c3ccccn3)CC2)c2ccccc12)N1CCN(c2cccc(Cl)c2)CC1	0%	-6%	1	-7%	5.8µM*	-30%	4%	-22%	8.2µM*
CCCCCCc1cc2cc(C(=O)OCC)c(=O)oc2cc1O	-1%	-11%	-3	1%	-16%	-2%	x	x	x
COc1cccc(CN(C)C(=O)c2cc(COc3ccc4ncccc4c3)on2)c1	1%	6%	1	-1%	3.7µM*	u	-8%	-1%	7.3µM*
CC(C)N(C(=O)[C@H]1C[C@H](CC(=O)NCc2cccc(C(F)(F)F)c2)C(=O)N2CCc3c([nH]c4ccc(Cl)cc34)[C@]12C)C(C)C	0%	-4%[46.1 µM]	1	14%	u	u	x	x	x
Cc1ccc2nc(C(F)(F)F)c(C#N)c(N)c2c1	-2%	5%	-2	7%	3.7µM*	u	-12%	-26%	7.3µM*
COc1ccc(N(CC(=O)NCCc2cccc(C)c2)S(=O)(=O)c2c(C)nn(C)c2C)cc1	-1%	x	x	x	7%	2%	x	x	x
C[C@H](CO)N1C[C@H](C)[C@@H](CN(C)Cc2ccncc2)Oc2c(NS(=O)(=O)c3cn(C)cn3)cccc2C1=O	0%	0%	-2	6%	20%	1%	x	x	x
O=C(c1cccs1)N1CCN(c2nc3ccccc3s2)CC1	0%	1%	1	3%	u	1%	x	x	x
CC(OC(=O)c1ccccc1C(=O)O)c1ccccc1 (stereo not given)	0%	-1%	-1	x	-4%	12%	x	x	x
COc1cc(SC)ccc1C(=O)Nc1nccs1	2%	-36%	-2	-1%	u	2%	x	x	x
CC1CCc2c(sc(NC(=O)/C=C/c3cccs3)c2C(=O)O)C1 (stereo not given)	15%	0%	2	-4%	6.5µM*	-24%	u	u	7.3µM*
COc1ccc(CCC(=O)NC2CC(=O)N(c3ccc(F)cc3)C2)cc1 (stereo not given)	-1%	x	x	x	x	3%	x	x	x
CCN(CC)c1ccc(C(=C2C=CC(=[N+](CC)CC)C=C2)c2ccccc2)cc1	-3%	5%	1	x	1.3µM*	9.2µM*	21µM*	6.5µM*	0.73µM*
Cc1cccn2c(=O)cc(COc3ccc(NC(=O)COc4ccc(F)cc4)cc3)nc12	-2%	x	x	x	x	4%	x	x	x
COc1ccc(NC(=O)COc2ccc(N(C)S(=O)(=O)c3ccc(Cl)cc3)cc2)cc1OC	2%	2%	-1	7%	9.2µM*	-9%	3%	-11%	6.5µM*
COc1ccc(OC)c(CNC(=O)c2c(C)oc3ncn(C)c(=O)c23)c1	0%	x	x	x	u	2%	x	x	x
CCOC(=O)c1c(C)oc2c1c(CN1CCN(CCO)CC1)c(O)c1ccccc12	u	0%	-1	-4%	12%	1%	x	x	x
COc1ccc(OC)c(NC(=O)CCNS(=O)(=O)c2cc(Br)cnc2N)c1	0%	-8%	0	5%	6%	1%	x	x	x
Cc1cccc[n+]1CC(=O)/C=C1\N(C)c2ccccc2C1(C)C	0%	-4%	-1	-2%	5.2µM*	u	3%	-27%	7.3µM*
O=C(OCCOc1ccc(Cl)cc1)c1cc(S(=O)(=O)N2CCCCC2)ccc1N1CCOCC1	4%	1%	-4	x	8.2µM*	-14%	4%	-10%	8.2µM*
CCOc1ccc(CCNc2ncnc3onc(-c4ccc(Cl)cc4)c23)cc1	-1%	x	x	x	7.3µM*	-9%	2%	0%	13µM*
SMILES	Nrf2 activator	TCR activator	CCT chaperon mod	AT treatment	Nrf2 block	A549 tox-1	FLuc counter 3	A549 tox-2	Nrf2 ARE inh
COc1cccc(CN(C)C(=O)CNC(=O)c2ccc(-c3ccccc3)cc2)c1OC	0%	2%	0	-5%	4.6µM*	-21%	-24%	-11%	x
Cc1c(/C=N/NC(=O)c2cccnc2)c2ccccc2n1Cc1ccccc1	3%	4%	-1	1%	6.5µM*	u	u	-8%	9.2µM*
C/C(=N\NC(=O)COc1ccccc1-c1ccccc1)c1ccccn1	u	4%	2	u	4.6µM*	u	0%	-7%	1.3µM*
CN(Cc1ccc(Cl)c(Cl)c1)C(=O)c1cccc(S(=O)(=O)N2CCN(Cc3ccccc3)CC2)c1	0%	-3%	-1	-2%	9.2µM*	-20%	-2%	-24%	u
Cc1c(/C=C/c2ccnc3ccccc23)ccc(N(C)C)c1C	x	x	x	x	x	x	-21%	-16%	u
O=C(Nc1ccc(F)c(Cl)c1)C1CCN(C(=O)c2ccc(F)cc2)CC1	6%	x	x	x	14%	-6%	x	x	x
Cc1cc(S(=O)(=O)N(Cc2ccc(F)cc2)CC2CCCO2)ccc1-n1cnnn1 (stereo not given)	-1%	0%	-1	7%	-19%	-7%	x	x	x
CCN(CC)c1ccc(/C=C/c2ccccn2)cc1	x	x	x	x	x	x	-13%	9.2µM*	1.6µM*
COc1ccc(OCC(=O)N2CCN(C(=O)c3ccc(OC)c(OC)c3)CC2)cc1	0%	x	x	x	16%	6%	x	x	x
CN1C(C(=O)Nc2ccc(OC(F)(F)F)cc2)=CC(c2cccs2)=NS1(=O)=O	0%	-4%	2	-1%	3.7µM*!	1%	-2%	-26%	x
